Holding throughout (assay): NCI-60 one-dose screen, 48 h (100 = growth as untreated, 0 = no growth, -100 = all killed)
Settings in all cases: 10 µM unless noted

For test [1], the system named is NCI-H23 lung.
In test [2] the test system is NCI-H226 lung.
Test [3] deals with NCI-H322M lung.
The subject of test [4] is HOP-62 NSCLC.
In test [5] the test system is NCI-H460 lung.
Test [6] has as its system HOP-92 NSCLC.
Test [7] deals with NCI-H522 lung.
The subject of test [8] is A549/ATCC NSCLC.
Test [9] concerns 786-0 renal.

These results are taken from PubChem BioAssay (NCI).

Compounds without any hit were thinned out: in the full panel of roughly 83,000, 20% have a hit.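 96-well plates, one dose, 48 hours. Percent growth reported; active if below 10.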 Unmarked numbers belong to inactive results. Activity calls are given as the source filed them.

Regarding `Cc1cc(N(CCCNc2ccnc3cc(Cl)ccc23)Cc2ccccn2)nc(N2CCOCC2)n1`, the growth in test [1] is 90.4%; in [2], 90.9%; in [3] it was 94.1%; in test [4], 85.2%; in [5], 99.7%; in test [6] it was 66.6%. In addition, the growth in [7] is 74.7%; in [8], 86.4%; in test [9], 86%.

As to `Cc1c2c(cn1Cc1ccccc1)CCc1cn(C)nc1-2`, the growth is 63.7% in test [1]; 95.3% in test [2]; 107% in test [3]; 92.1% in test [4]; 93.3% in [5]; 40% in test [6]. The growth in test [7] is 78.3%; in test [8], 89.8%; in test [9], 81.8%.

Take `Clc1cnc(Nc2ccc(OCCN3CCCC3)cc2)nc1NCc1ccco1`: the growth in test [1] was 10.2%; in [2], -9.35% (active); in test [3], 19.9%; in test [4], 11.7%; in test [5] it was 3.25% (active); in test [6], 5.42% (active). The growth in test [7] was 55.2%; in test [8], 11.3%; in test [9] it was 23.7%.

Take `CCC(C)NCc1ccccc1` (stereo unspecified): the growth in test [1] is 97.1%; in test [2], 92.2%; in test [3], 98.1%; in test [4], 97.6%; in test [5], 102%; in test [6], 93.8%. For the same molecule, the results for the growth in test [7], in test [8] and in test [9] were 66.7%, 95.4% and 98.6%, respectively.

Regarding `c1ccc2c(c1)ncn2-c1nc2ccccc2n2c1nc1ccccc12`, the growth was 67.1% in [1]; 78.4% in [2]; 62.9% in test [3]; 50.1% in test [4]; 52.1% in test [5]; 88.5% in test [6]. Also, the growth in [7] is 81.6%; in test [8] it was 81.7%; in test [9], 98.3%.

Take `Cc1ccc(S(=O)(=O)N(CC[C@@H]2C[C@H]2c2cc3ccccc3o2)C(=O)NC2CCCCC2)cc1`: the growth in test [1] is 78.2%; in [2], 87.3%; in test [3], 108%; in [4], 93.1%; in test [5] it was 104%; in test [6], 110%. Moreover, the growth in [7] was 86%; in test [8], 101%; in [9], 95.4%.

In the case of `Cc1nn(-c2ccccc2)c2c1C(c1ccc([N+](=O)[O-])cc1)C(C#N)=C(N)O2` (stereo unspecified), the growth was 98.4% in [1]; 99.3% in test [2]; 116% in test [3]; 94.3% in test [4]; 108% in test [5]; 91.7% in test [6]. The figures for the growth in test [7], in test [8] and in [9] were 97.5%, 102% and 102%, respectively.

For the molecule `COc1ccc(Oc2nc(Nc3ccc(N4CCOCC4)nc3)ncc2NC(=O)c2cc(OC)cc(OC)c2)cc1`, the growth was 97.9% in test [1]; 65% in test [2]; 88% in [3]; 82.6% in [4]; 82.3% in test [5]; 82.8% in test [6]. Further, the growth in test [7] was 52.1%; in test [8], 84.6%; in test [9], 67.4%.

Take `O=S(=O)(Nc1ccsc1-c1nc(-c2ccccc2)no1)c1cc(Cl)cc(Cl)c1`: the growth is 94.4% in [1]; 98.6% in test [2]; 95.4% in test [3]; 76.2% in test [4]; 100% in [5]; 83.5% in test [6]. Moreover, the growth in [7] is 77.3%; in test [8], 90%; in [9], 98.5%.

Regarding `O=C1Nc2ccccc2SC1c1ccccc1Cl` (stereo unspecified), the growth in test [1] was 102%; in test [2] it was 104%; in [3], 95.6%; in test [4], 96.3%; in test [5] it was 116%; in test [6] it was 69.2%. Also, the growth in test [7] was 103%; in [8], 90%; in [9], 97.5%.

As to `COc1ccc(-n2ncn(CCCCCCn3cnn(-c4ccc(OC)cc4)c3=O)c2=O)cc1`, the growth was 82.9% in [1]; 80.3% in test [2]; 88.4% in [3]; 89.5% in test [4]; 103% in test [5]; 89.4% in test [6]. In addition, the figures for the growth in test [7], in test [8] and in test [9] were 76.3%, 96.7% and 96.7%, respectively.

On to `COc1ccc(CN2C(=O)/C(=C\c3cc(OC)c(OC)c(OC)c3)c3ccccc32)cc1`, for which the growth was -8.08% (active) in [1]; 11.8% in test [2]; 19.6% in test [3]; -33% (active) in [4]; -53% (active) in [5]; 0.884% (active) in [6]. Also, the growth was -54.1% (active) in test [7], 9.31% (active) in [8] and 1.15% (active) in test [9].

`CCOc1ccc(S(=O)(=O)c2ccc(C)cc2)c2c1no[n+]2[O-]`: the growth is 82.4% in test [1]; 77.2% in [2]; 92.7% in test [3]; 101% in test [4]; 86.4% in test [5]; 36.5% in test [6]. The values for the growth in test [7], in test [8] and in test [9] were 57.1%, 97.2% and 79.6%, respectively.

With `COc1ccc(/C=C(\C#N)n2nnc3ccccc32)cc1`, the growth in [1] is 15.1%; in test [2], 1.15% (active); in test [3], 25.8%; in test [4] it was 26.2%; in test [5], 2.42% (active); in test [6], 24.7%. For the same molecule, the growth in test [7] is 21.2%; in test [8], 19.5%; in [9], 7.4% (active).
